Assay outcomes: PubChem, National Center for Advancing Translational Sciences (NCATS)
Cycloheximide cs = counter-screen for Shiga toxin inhibitors: cycloheximide protein synthesis inhibition; 12% of 300,000 active; max response, %; cell reporter, cycloheximide protein synthesis inhibition counterscreen; AID 2314; in the data active = max response mostly above about 13%, no sharp cut-off; inactive = mostly below about 14%; note: read at 38.3 µM for the half of the compounds with a filed dose; 0% is about no effect
Shiga inhibitor = Shiga toxin inhibition; Vero cells, Shiga toxin protein synthesis inhibition reporter; 9.2% of 290,000 active; AID 2315; inhibition, % at 38.7 µM; in the data active = inhibition mostly above about 28%, no sharp cut-off; inactive = mostly below about 43%; note: 0% is about no effect
AmpC detergent = blocks E. coli AmpC beta-lactamase in detergent assay; AmpC hydrolysis of nitrocefin, absorbance 480 nm, 0.01% Triton; P00811; 0.041% of 370,000 active; Potency, µM (highest dose often 114 µM), for inactives: at the highest dose activity change, negative = inhibition, most hits filed as inhibitors;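 note: potency is the fitted concentration of half-maximal effect; 0% = no-compound wells and -100% = no-enzyme wells; nearly all actives have a fitted effect of over 25% in size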
Target sequence (P00811 whole entry, looked up): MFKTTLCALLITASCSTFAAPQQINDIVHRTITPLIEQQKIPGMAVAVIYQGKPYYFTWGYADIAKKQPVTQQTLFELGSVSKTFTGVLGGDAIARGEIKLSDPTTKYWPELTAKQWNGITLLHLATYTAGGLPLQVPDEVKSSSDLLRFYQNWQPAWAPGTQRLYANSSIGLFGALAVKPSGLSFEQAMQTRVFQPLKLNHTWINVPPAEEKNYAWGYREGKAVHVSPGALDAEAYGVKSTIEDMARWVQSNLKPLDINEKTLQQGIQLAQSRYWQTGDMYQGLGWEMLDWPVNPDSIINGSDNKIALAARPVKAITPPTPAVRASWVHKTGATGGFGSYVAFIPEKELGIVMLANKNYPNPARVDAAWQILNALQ
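AmpC (5.3 nM in the dispensed reagent) in 20 mM phosphate pH 7.0 with 0.01% (detergent screen) or 0.0001% Triton X-100 was preincubated with compounds for 15 min at room temperature. Nitrocefin was then added from an 800 uM solution, and hydrolysis was followed at 480 nm.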
AmpC no deterg = blocks E. coli AmpC beta-lactamase in detergent-free assay; 0.52% of 330,000 active; P00811; AmpC nitrocefin hydrolysis, absorbance 480 nm, 0.0001% Triton; Potency, µM (series often up to 57.1 µM), inactives show at the highest dose activity change, negative = inhibition, actives largely listed as inhibitors;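 note: potency is the fitted concentration of half-maximal effect; plate controls were no compound for no effect and no enzyme for full effect; nearly all actives have a fitted effect of over 20% in size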
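20 mM phosphate pH 7.0 + 0.01% (detergent screen) or 0.0001% Triton X-100; 5.3 nM AmpC reagent; cpd preinc 15 min RT; nitrocefin (800 uM stock) to start; A480 q20 s × 4 min; Activity was normalised to no-enzyme and no-compound control wells.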
NS1 inh = inhibitors of influenza NS1 protein function; AID 2326; Potency, µM (top dose mostly 46.1 µM), for inactives: at the top dose activity, positive = more growth; 0.4% of 270,000 active; calls by dose curve; note: potency is the fitted concentration of half-maximal effect; actives are rising curves; nearly all actives have a fitted effect of over 50% in size
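In this qHTS, NS1 from influenza A is expressed in budding yeast, where it slows growth. Cells are switched from glucose to 2% galactose medium (pH 6.0, -URA), treated with compound, and growth recovery is read at OD600.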
An asterisk follows results filed as active. Shown is part of a subset that was picked to be rich in hits. Unless noted, calls come from the whole dose curve; as a rule, active = well fitted curve in the direction sought with a large enough effect; inconclusive = small, poorly fitted or top-dose-only effect, or another doubt; inactive = no such curve, though single readings can be large; an effect the other way counts as inactive or inconclusive.

Results for CCOC(=O)N1C(COCc2ccccc2)C=CCS1(=O)=O (stereo unspecified) ?
Cycloheximide cs: 78*; Shiga inhibitor: 181*

What do the screens show for `CCc1ccc(C(=O)COC(=O)C(NC(=O)C2CCC(C)CC2)C(C)C)cc1` (stereo unspecified)?
AmpC detergent: 12%

What do the screens show for `COc1c(C)cccc1C(=O)Nc1ccc(CN2CCOCC2)cc1`?
Cycloheximide cs: 47*; Shiga inhibitor: 44*; AmpC detergent: 7%; AmpC no deterg: 24%; NS1 inh: -8%

Results for C/C(=N\Nc1nc2ccccc2[nH]1)c1ccc2c(c1)OCCO2 ?
Cycloheximide cs: 36*; Shiga inhibitor: 53*; AmpC detergent: -6%; AmpC no deterg: -50%

How did CCOc1ccc(N=C2Sc3nc4ccc(C)cc4cc3CN2CCOC)cc1 do in these assays?
Cycloheximide cs: 2; Shiga inhibitor: 34; AmpC detergent: -6%; AmpC no deterg: -3%

Results for COc1ccc(-c2csc(NC(=O)COC(=O)C3=COCCO3)n2)cc1 ?
Cycloheximide cs: 33*; Shiga inhibitor: 53; AmpC detergent: 4%; AmpC no deterg: -3%

Results for O=C(O)c1ccc(N/N=C/c2ccc(-c3ccc(Br)cc3)o2)cc1 ?
Cycloheximide cs: 27*; Shiga inhibitor: 39*; AmpC detergent: 6%; AmpC no deterg: -22%; NS1 inh: -6%

Results for Cc1ccccc1-c1nc(-c2cccnc2)no1 ?
Cycloheximide cs: 28*; Shiga inhibitor: 83*; AmpC detergent: -11%; AmpC no deterg: -2%; NS1 inh: -52%

What do the screens show for `O=C(Nc1ccccc1)Oc1cccc(Br)c1`?
Cycloheximide cs: 14*; Shiga inhibitor: 28; AmpC detergent: 2%; AmpC no deterg: -15%; NS1 inh: 0%

What do the screens show for `O=C(N1CCc2ccc(S(=O)(=O)N3CCN(S(=O)(=O)c4ccc5c(c4)OCCO5)CC3)cc2C1)C(F)(F)F`?
Cycloheximide cs: 8; Shiga inhibitor: 6

How did Nc1ccc2oc(-c3cc(Br)ccc3Cl)nc2c1 do in these assays?
Cycloheximide cs: -4; Shiga inhibitor: 4; AmpC detergent: -1%; AmpC no deterg: 0%; NS1 inh: 15%

What do the screens show for `CC(NC(=O)COC(=O)c1ccc(Br)o1)c1ccccc1` (stereo unspecified)?
AmpC detergent: 8%; AmpC no deterg: -24%

What do the screens show for `N#C/C(=C\c1ccc(Cl)cc1Cl)c1nc(-c2cccc(Cl)c2)cs1`?
AmpC detergent: 12%

What do the screens show for `Cn1c(CNc2nc3ccccc3n2C)nc2ccccc21`?
Cycloheximide cs: 68*; Shiga inhibitor: 77*; AmpC detergent: -9%; AmpC no deterg: 10%; NS1 inh: 1%

What do the screens show for `COc1ccc2cc(CCNC(=O)C(C)C)c(=O)[nH]c2c1`?
Cycloheximide cs: 1; Shiga inhibitor: 12; AmpC detergent: inconclusive; AmpC no deterg: inconclusive; NS1 inh: -119%

How did Cc1ccc2[nH]c(=O)c(CN(CC3COCCO3)C(=O)Nc3ccccc3F)cc2c1 (stereo unspecified) do in these assays?
Cycloheximide cs: 1; Shiga inhibitor: -18; AmpC detergent: -3%; AmpC no deterg: -15%; NS1 inh: -1%

How did COc1ccc(/C=N/N2CCOCC2)cc1Cn1cc([N+](=O)[O-])cn1 do in these assays?
Cycloheximide cs: 15*; Shiga inhibitor: 30; AmpC detergent: -6%; AmpC no deterg: 0%; NS1 inh: -3%

Results for O=C(NCCc1ccccc1)c1ccc(CSc2nc3ccncc3n2Cc2ccccc2)cc1 ?
AmpC detergent: 19%

What do the screens show for `COc1ccc(C(C(=O)NCc2ccc(F)cc2)N(C(=O)c2csnn2)C2CC2)cc1` (stereo unspecified)?
Cycloheximide cs: 1; Shiga inhibitor: -5; AmpC detergent: -1%; AmpC no deterg: -5%; NS1 inh: -10%

What do the screens show for `Cc1ccc(NC(=O)CNc2ccc(OC(C)C)cc2)cc1`?
Cycloheximide cs: 16*; Shiga inhibitor: 10; AmpC detergent: inconclusive; AmpC no deterg: 1%; NS1 inh: -75%

How did Cc1cccc(/C(N)=N/OC(=O)c2cccnc2)c1 do in these assays?
Cycloheximide cs: 33*; Shiga inhibitor: 103*; AmpC detergent: -5%; AmpC no deterg: -14%; NS1 inh: -5%

What do the screens show for `Cn1nccc1C(=O)Nc1ccc(Cl)cc1`?
Cycloheximide cs: 28*; Shiga inhibitor: 68*; AmpC detergent: -3%; AmpC no deterg: -6%; NS1 inh: -21%

What do the screens show for `COC1=C(Nc2ccccc2)C(=O)c2ccccc2C1=O`?
Cycloheximide cs: 19*; Shiga inhibitor: 23*; AmpC detergent: 0%; AmpC no deterg: -29%; NS1 inh: -11%

How did CC(=O)Nc1ccc(N=NN2CCOCC2)cc1 do in these assays?
Cycloheximide cs: 46*; Shiga inhibitor: 73*; AmpC detergent: inconclusive; AmpC no deterg: -17%

How did COc1cc(C2Nc3ccc4ncccc4c3C3=C2C(=O)CCC3)ccc1O (stereo unspecified) do in these assays?
Cycloheximide cs: 21*; Shiga inhibitor: 20; AmpC detergent: -12%; AmpC no deterg: -31%; NS1 inh: -4%

What do the screens show for `COc1cccc(-n2cc(C(=O)Nc3ccccc3C(N)=O)c3ccccc3c2=O)c1`?
AmpC detergent: -5%

What do the screens show for `CN(C)S(=O)(=O)c1ccc(-c2csc(N/N=C/c3ccco3)n2)cc1`?
Cycloheximide cs: 19; Shiga inhibitor: 29; AmpC detergent: 3%; AmpC no deterg: -45%; NS1 inh: 7%

What do the screens show for `Cc1ccc(OCC(=O)Nc2c(C)ccc3nsnc23)cc1`?
Cycloheximide cs: -10; Shiga inhibitor: -5; AmpC detergent: -5%; AmpC no deterg: -20%; NS1 inh: -6%

Results for Cc1cc(OC(=O)c2cccs2)ccc1C(C)C ?
Cycloheximide cs: 20; Shiga inhibitor: 20; AmpC detergent: -12%; AmpC no deterg: -28%; NS1 inh: -8%

What do the screens show for `Cc1ccc(C)c(NC(=O)c2ccc[n+](Cc3ccc([N+](=O)[O-])cc3)c2)c1`?
Cycloheximide cs: -3; Shiga inhibitor: -7; AmpC detergent: -14%; AmpC no deterg: -15%; NS1 inh: -5%

Results for C=CCN1C(=O)c2ccc(C(=O)N(C)CC(=O)Nc3c(C)cccc3C)cc2C1=O ?
AmpC detergent: 0%; AmpC no deterg: -3%

What do the screens show for `Cc1cccc(-n2ccnc2SCC(=O)Nc2ccc3c(c2)OCO3)c1`?
AmpC detergent: 3%

What do the screens show for `COc1cc([N+](=O)[O-])ccc1NC(=O)NCCCN1CCCC1=O`?
Cycloheximide cs: 4; Shiga inhibitor: -8; AmpC detergent: -2%; AmpC no deterg: -17%; NS1 inh: 10%

What do the screens show for `COc1ccc(NCc2n[nH]c(=O)c3ccccc23)cc1`?
Cycloheximide cs: 15*; Shiga inhibitor: 19; AmpC detergent: 1%; AmpC no deterg: -14%; NS1 inh: -16%
